# Screening results from PubChem BioAssay.
# This is a sample that favours compounds with a hit; in the whole collection about 4% have one here.
# DENV2 CPE rescue – DENV2-induced cell death inhibition; DENV2-infected cells, cytopathic effect rescue, plate reader; CPE inhibition, % at 9.99 µM; hit rate 1.7% among 350,000; in the data active = CPE inhibition above about 20%, passing the limit was not always enough; inconclusive = no clear call, values can overlap the other calls; tested in BHK-21 cells;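 note: 0% = median of neutral control wells and 100% = median of positive control wells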
# MLL AF4-AF9 inh – MLL-AF4/AF9 protein interaction inhibition. P42568. AlphaScreen, biotin-AF4 peptide binding to FLAG-AF9. inhibition, % at 10 µM. hit rate 0.47% among 350,000. AID 651704;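 active = every replicate reaching a set inhibition limit, whatever the replicate mean, cut at about 25% in these data; inconclusive = mean inhibition reaches that limit but some replicates miss it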;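 note: 0% = plate neutral control median and 100% = total signal loss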
# RAD52 inh – RAD52 (human) annealing inhibition; P43351; recombinant RAD52 DNA annealing, FRET fluorescence; inhibition, % at 18.7 µM; hit rate 0.46% among 360,000;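 active = every replicate showing at least 50% inhibition; inconclusive = mean inhibition at least 50% but not in every replicate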
# FGF22 binding – FGF22 (human) thermal shift binding; Q9HCT0; recombinant FGF22 thermal shift, SYPRO orange fluorescence; percent of sucrose octasulfate shift, DMSO zero; activity (Tm shift, normalised), % at 9.99 µM; hit rate 1.5% among 340,000;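 active = mean Tm shift, scaled 0 neutral to 100 positive control, at about 1.3% or above, every replicate too, limit read from the data; inconclusive = no clear call, values can overlap the other calls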
# ERAP1 HTS inh – ERAP1 (human) enzyme inhibition; hit rate 0.15% among 340,000; inhibition, % at 10.7 µM; recombinant ERAP1, Leu-AMC fluorescence, 60 min;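 active = mean replicate inhibition of at least 30%, or all replicates individually reaching that 30% level; inactive = mean below 30% and not every replicate reaching it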;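 note: 0% = neutral control wells and 100% = L-leucinethiol positive control wells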
# Target sequence (Q9NZ08 whole entry, looked up): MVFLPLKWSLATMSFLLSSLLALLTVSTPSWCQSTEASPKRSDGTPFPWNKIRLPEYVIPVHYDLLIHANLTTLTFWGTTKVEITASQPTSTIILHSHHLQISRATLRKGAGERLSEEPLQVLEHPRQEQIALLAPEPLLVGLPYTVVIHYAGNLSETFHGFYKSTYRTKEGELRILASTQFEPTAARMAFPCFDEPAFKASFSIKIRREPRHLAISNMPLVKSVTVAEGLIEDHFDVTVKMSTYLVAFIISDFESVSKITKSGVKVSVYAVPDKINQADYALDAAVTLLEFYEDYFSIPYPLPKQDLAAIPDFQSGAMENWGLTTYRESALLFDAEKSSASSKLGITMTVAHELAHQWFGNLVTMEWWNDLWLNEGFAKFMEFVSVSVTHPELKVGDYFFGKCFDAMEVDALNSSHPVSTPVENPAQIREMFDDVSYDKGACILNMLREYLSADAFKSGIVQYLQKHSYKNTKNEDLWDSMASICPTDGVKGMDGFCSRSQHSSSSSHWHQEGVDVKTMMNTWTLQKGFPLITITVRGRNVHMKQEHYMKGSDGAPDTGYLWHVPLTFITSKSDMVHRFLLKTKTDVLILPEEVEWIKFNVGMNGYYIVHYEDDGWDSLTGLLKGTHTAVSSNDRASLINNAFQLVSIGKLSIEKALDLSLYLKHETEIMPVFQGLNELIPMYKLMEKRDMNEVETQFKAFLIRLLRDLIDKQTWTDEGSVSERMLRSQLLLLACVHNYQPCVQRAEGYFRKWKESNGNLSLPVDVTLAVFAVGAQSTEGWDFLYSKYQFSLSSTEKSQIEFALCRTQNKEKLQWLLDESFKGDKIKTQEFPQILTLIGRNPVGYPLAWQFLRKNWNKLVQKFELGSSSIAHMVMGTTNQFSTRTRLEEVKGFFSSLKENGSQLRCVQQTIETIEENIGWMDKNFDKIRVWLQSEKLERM
# Active calls of the source: *; ? = inconclusive; . = no result given.
SMILES,DENV2 CPE rescue,MLL AF4-AF9 inh,RAD52 inh,FGF22 binding,ERAP1 HTS inh
COc1cc(C(=S)N2CCCC2)ccc1OCc1ccc(C)cc1,47.0*,2.2,-7.6,0.0,-0.7
CO[C@@H]1CN(C)C(=O)c2ccc(NC(=O)C3CC3)cc2OC[C@@H](C)N(CCC(F)(F)F)C[C@H]1C,-4.3,-2.6,9.2,-0.1,-0.8
Cn1cnc(S(=O)(=O)N2C[C@H](O)COC[C@H]3O[C@H](CC(=O)NC4Cc5ccccc5C4)CC[C@@H]32)c1,-3.5,-0.6,3.4,-0.2,-0.3
CCO[C@@H]1OC(C(=O)Nc2ccccc2)=C[C@H](c2cn(C(C)=O)c3ccccc23)[C@H]1CCCO,2.3,-11.8,9.1,-0.1,0.4
Cc1ccc(C)c(N2CCN(C(=O)c3ccc(Cl)c(NC4=NC5CS(=O)(=O)CC5S4)c3)CC2)c1 (stereo not drawn),28.0*,-0.6,-23.3,-0.1,1.0
Cc1ccccc1OCC(O)CN1CCN(CCN2C(=O)c3cccc4cccc(c34)C2=O)CC1 (stereo not drawn),6.8,10.8,1.1,0.7,5.1
COc1ccc(Cc2c(-c3ccco3)nc3ccc(Br)cn23)c(C)c1,?,1.6,-33.6,0.0,.
Cc1noc(C)c1S(=O)(=O)Nc1cccc2c1O[C@H](CN(C)Cc1ccc(C(=O)Nc3ccccc3N)cc1)[C@H](C)CN([C@H](C)CO)C2=O,-8.9,0.4,20.7,-0.2,0.3
C[C@H](CO)N1C[C@H](C)[C@H](CN(C)C(=O)CCCN(C)C)OCCCC[C@H](C)Oc2ccc(NC(=O)Cc3ccccc3)cc2C1=O,98.2*,-3.5,3.5,-0.1,1.1
Cc1ccc(-n2cc(CNCCc3cscn3)c(-c3ccc(F)cc3)n2)cc1,4.4,6.7,-158.1,0.3,1.2
Cc1c(C(C)C)c(=O)n(-c2ccc(S(=O)(=O)NC3CCCCC3)cc2)n1C,6.3,-1.5,-3.8,0.2,-0.1
C[C@@H]1CCCCO[C@H](CN(C)Cc2ccc(Cl)c(Cl)c2)[C@H](C)CN([C@@H](C)CO)C(=O)c2cc(NS(=O)(=O)c3ccccc3)ccc2O1,32.4*,4.9,19.0,1.1,-3.1
Cc1nnc(SCC2=C(C(=O)O)N3C(=O)C(NC(=O)Cn4nc(C(F)F)cc4C)C3SC2)s1 (stereo not drawn),-1.5,-13.1,-13.6,0.2,-2.0
C[C@@H]1CN([C@@H](C)CO)C(=O)c2cc(NS(C)(=O)=O)ccc2O[C@@H](C)CCCCO[C@@H]1CN(C)S(=O)(=O)c1ccc(F)cc1,11.2,-0.8,-8.5,-0.1,-0.5
CN1[C@@H]2Cn3c(ccc(-c4ccncc4)c3=O)[C@H]1[C@@H](C(=O)N1CCC(Cc3ccccc3)CC1)[C@@H]2CO,-6.0,0.4,-19.0,0.0,-1.8
COCC(=O)N1[C@@H]2Cn3c(ccc(/C=C/c4ccccc4)c3=O)[C@H]1[C@@H](C(=O)N1CCOCC1)[C@@H]2CO,-2.5,2.6,-8.3,0.0,128.5*
O=C(c1cccc(Oc2ccc([N+](=O)[O-])cc2)c1)N1CCOCC1,96.8*,0.7,-7.0,-1.7,1.8
Clc1ccc(CSc2nnc(-c3ccncc3)s2)cc1,-2.2,.,-3.9,0.0,-2.4
O=C(CN(Cc1ccccc1)C(=O)CCC(=O)Nc1nccs1)NCc1ccc(F)cc1,8.3,1.1,-5.4,41.4,3.4
CCN(CC)C(=O)c1ncn(C)c1C(=O)N(CC)CC,3.6,-4.7,-7.9,0.0,107.3*
O=C(CCCn1c(=S)[nH]c2cc3c(cc2c1=O)OCO3)NCCc1ccc(Cl)cc1,4.4,3.9,-7.2,43.3*,-1.4
Cc1ccc(S(=O)(=O)Nc2ccc3c(c2)C(=O)N([C@@H](C)CO)C[C@H](C)[C@@H](CN(C)C)OCCCC[C@@H](C)O3)cc1,-14.7,-0.2,-26.7,0.1,1.3
O=C(C1CCC1)N1C[C@@H]2N[C@H](C1)C2c1ccc(-c2cccc(F)c2)cc1 (stereo partly drawn),8.4,3.9,10.4,.,2.6
CN(CC(=O)Nc1c(Cl)cccc1Cl)CC(=O)N(C)C1(C#N)CCCCC1,?,-4.2,-6.2,42.9*,-2.2
CO[C@H]1CN(C)C(=O)c2cc(NC(=O)Nc3ccccc3)ccc2OC[C@@H](C)NC[C@@H]1C,25.7*,-0.8,-2.0,0.1,-3.1
O=C(NC1CCCC1)C(=O)N(Cc1cccnc1)C(C(=O)NCc1ccco1)c1ccccc1F (stereo not drawn),5.8,-1.7,-6.0,43.5*,2.0
CC(=O)N1CCN(C(=O)COC(=O)COc2c(C)cc(C)cc2C)CC1,83.7*,0.7,-5.0,0.0,-3.3
